DUSP3 inh – VHR1 phosphatase inhibitors, primary screen, biochemical, colorimetric, HTS; Dual specificity protein phosphatase 3 (Homo sapiens), P51452; recombinant VHR phosphatase, colorimetric substrate read-out; inhibition, % at 20 µM; 0.7% of 50,000 active; in the data active = inhibition above about 60%
Target sequence (P51452 whole entry, looked up): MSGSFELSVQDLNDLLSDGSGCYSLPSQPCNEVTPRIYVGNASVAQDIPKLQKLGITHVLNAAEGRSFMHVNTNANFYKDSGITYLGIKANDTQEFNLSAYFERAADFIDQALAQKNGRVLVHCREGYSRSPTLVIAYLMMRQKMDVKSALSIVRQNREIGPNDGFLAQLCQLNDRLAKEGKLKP
Of the large screens only hits and unclear results are named; the others gave an inactive call. This excerpt belongs to a sample that is enriched for hits.

CCC(=O)N1c2ccccc2NC2=C(C(=O)CC(c3ccc(OC)cc3)C2)C1c1ccccc1 (stereo not drawn)	none
O=C1NN(c2ccc(Cl)c(Cl)c2)C(=O)/C1=C/c1cccc([N+](=O)[O-])c1	DUSP3 inh 78.4
CCCOC(=O)c1ccc(NC(=O)c2ccc(-c3cccc(Cl)c3)o2)cc1	DUSP3 inh 109
O=C1NC(=S)N(c2ccc(Cl)c(Cl)c2)C(=O)/C1=C/c1cccs1	none
CCN(CC)CCN1C(=O)C(O)=C(C(=O)/C=C/c2ccccc2)C1c1ccccc1[N+](=O)[O-] (stereo not drawn)	none
Clc1ccc(-c2noc(-c3ccc(Cl)cc3Cl)n2)cc1	none
Cc1cc(OCC(=O)Nc2nc(-c3ccccc3)cs2)ccc1Cl	DUSP3 inh 81.6
C=CCOc1ccc(/C=C2/C(=O)NC(=S)N(CC=C)C2=O)cc1OCC	none
O=C1NC(=S)N(c2ccccc2F)C(=O)C1=Cc1ccco1	DUSP3 inh 87.0
COC(=O)C1=NNC2C(=O)N(c3cccc(Cl)c3C)C(=O)C12 (stereo not drawn)	none
COc1ccc(Br)cc1CN1CCN(C2CCCCC2)CC1	none
COC(=O)C1=C(C)N(C)C(C)=C(C(=O)OC)C1c1cc(OC)c(OC)c(OC)c1	none
O=C(CSc1nnc(-c2ccco2)n1-c1ccccc1)c1cccc([N+](=O)[O-])c1	none
COc1ccccc1C(=O)Nc1cccc(C(C)=O)c1	none
Cc1ccc(OCC(=O)N2CCN(c3ccc([N+](=O)[O-])cc3)CC2)cc1	none
O=C(Nc1ccc([N+](=O)[O-])cc1)C1C(c2ccccc2)=C1c1ccccc1	none
COC(=O)C1=C(C)N(C)C(C)=C(C(=O)OC)C1c1ccc(OC)c(OC)c1	none
Cc1ccc(C(=O)Nc2sc3c(c2C(=O)N2CCCCCC2)CCC(C)C3)cc1 (stereo not drawn)	none
N/C(Cc1cccc2ccccc12)=N\OC(=O)c1ccc(F)cc1	none
O=S(=O)(Cc1ccccc1)NCCOc1ccc(Cl)cc1	none
C=CCN1C(=O)/C(=C\C=C\c2ccco2)C(=O)NC1=S	DUSP3 inh 88.2
COc1ccc(Br)cc1C(=O)Nc1cc2nn(-c3ccc(C)cc3)nc2cc1C	none
Cc1ccc([N+](=O)[O-])cc1NC(=O)C1C2C3CCC(C3)C12 (stereo not drawn)	none
O=c1c(Cl)c(Cl)cnn1Cc1ccc(Br)cc1	none
Cc1cccc(OCC(=O)Nc2cccc(Cl)c2Cl)c1	none
CCOc1ccc(N(Cc2ccc(C(=O)NC(C)CC)cc2)S(=O)(=O)c2ccc(C)cc2)cc1 (stereo not drawn)	none
CCCOC(=O)c1c(-c2ccccc2)csc1N	none
O=S(=O)(Cc1ccccc1)CC(O)COCc1ccc(Cl)cc1 (stereo not drawn)	none
O=C1NC(=S)N(c2ccccc2F)C(=O)/C1=C/c1ccc(Sc2ccccc2)o1	none
O=C(NC(=S)Nc1ccc(SC(F)F)cc1)c1cccs1	none
CCOC(=O)c1c(NC(=O)c2ccc(Cl)cc2Cl)sc(C(N)=O)c1C	none
COc1ccc(OC)c(/C=N/NC(=O)c2c[nH]c3ccccc23)c1	none
Cc1ccc(COc2ccc3c(c2)oc(=O)c2ccccc23)cc1	none
Cc1ccnc(NC(=O)COc2ccc(Cl)c(C)c2)c1	none
COc1ccc2oc(C)c(C(O)c3ccccc3)c2c1 (stereo not drawn)	none
O=C(Cc1ccccc1)NC(NC(=S)Nc1ccccc1Br)C(Cl)(Cl)Cl (stereo not drawn)	none
O=C(O/C(=C/c1nccn1Cc1ccccc1Cl)c1ccc(F)cc1)c1ccc(F)cc1	DUSP3 inh 110
O=C(Nc1ccc(OC(F)(F)F)cc1)c1cccnc1	none
COc1ccc(S(=O)(=O)N2CCN(CCN3C(=O)c4cccc5cccc(c45)C3=O)CC2)cc1	none
S=C(Nc1ccc2c(c1)oc1ccccc12)Nc1cccc2ccccc12	DUSP3 inh 105.7
CC(=O)Oc1c(-c2ccc(Cl)cc2)c2nc3ccccc3nc2c2ccccc12	none
CC(=O)C1=C(O)CC(C)(C)CC1=NCc1ccccc1	none
Cc1cc(/C=N/NC(N)=O)c(C)n1-c1ccc(N(C)C)cc1	none
C=CCN1C(=O)/C(=C\c2ccc(-c3ccc(Br)cc3)o2)C(=O)NC1=S	none
COc1ccccc1OCCOc1c(Cl)cc(/C=N/n2cnnc2)cc1OC	none
C#Cc1cccc(N2C(=O)c3ccc(Oc4cccc([N+](=O)[O-])c4)cc3C2=O)c1	none
CC(Cc1ccccc1)N=C(N)/C(C#N)=C\c1[nH]c2ccccc2c1O (stereo not drawn)	none
O=C(COc1ccc(Cl)cc1)Nc1nc(-c2ccc(Cl)cc2)cs1	none
COc1ccc(/C=N/N=c2\sc3ccccc3n2C)c(OC)c1	DUSP3 inh 98
O=C1NC(=O)N(c2ccc(Cl)cc2)C(=O)/C1=C/c1ccc(O)c(I)c1	none
N#C/C(=C/c1ccccc1[N+](=O)[O-])C(=O)Nc1cccc(Br)c1	none
CC1=C(C)CC2C(=O)N(c3ccc(-c4ccc([N+](=O)[O-])cc4)cc3)C(=O)C2C1 (stereo not drawn)	none
CCC(=O)Nc1ccc(NC(=O)c2ccc(Cl)c(Cl)c2)cc1	none
O=C(Nc1ccc(Cl)c(Cl)c1)N1CCc2ccccc21	none
COc1ccc(/C=C/C(=O)OCc2ccc([N+](=O)[O-])cc2)cc1S(=O)(=O)NCC1CCCO1 (stereo not drawn)	none
Cc1cc(Br)ccc1N1C(=O)/C(=C/c2cccs2)C(=O)NC1=S	DUSP3 inh 102
COC(=O)c1c(-c2cccc(C)c2)csc1N	DUSP3 inh 94
CCOC(=O)c1c(NC(=O)c2cccc(C)c2)sc(C(=O)Nc2ccccc2F)c1C	none
CCC(=O)N1c2ccccc2NC2=C(C(=O)CC(c3ccccc3)C2)C1c1ccc(OC)cc1 (stereo not drawn)	DUSP3 inh 103
COc1ccc(S(=O)(=O)N2CCN(Cc3ccccc3)CC2)cc1[N+](=O)[O-]	none
CSc1ccc(C2Nc3ccccc3NC3=C2C(=O)CC(c2ccc4c(c2)OCO4)C3)cc1 (stereo not drawn)	none
COc1cc(NC(=O)CCCOc2ccccc2)c(OC)cc1Cl	none
C=CCN1C(=O)/C(=C\c2ccc(OCc3ccc(F)cc3)c(OCC)c2)C(=O)NC1=S	DUSP3 inh 75
C=CCN1C(=O)/C(=C\c2ccc(Br)cc2)C(=O)NC1=S	none
CC(C)c1ccc(/C=C2\SC(=S)NC2=O)cc1[N+](=O)[O-]	DUSP3 inh 79
Cc1ccc(S(=O)(=O)N2CCCCC2)c(C)c1N1CCc2cn[nH]c21	none
CC1CCc2c(sc(NC(=O)c3cccnc3)c2C(=O)Nc2ccccc2)C1 (stereo not drawn)	none
O=C1NC(=O)/C(=C\c2cccc(Cl)c2)S1	none
O=C(COc1ccccc1Cl)Nc1nc(-c2ccccc2)cs1	none
CCN(CC)c1ccc(NC(=O)c2ccc(-c3cccc(Cl)c3)o2)cc1	none
O=C(O)C1C2C=CC(C3CC23)C1C(=O)NCc1ccccc1 (stereo not drawn)	none
COc1ccc(C2CC(=O)C3=C(C2)Nc2ccccc2NC3c2ccc(-c3ccccc3)cc2)cc1OC (stereo not drawn)	none
CC1=NN(c2ccccc2)C(=O)/C1=C\c1ccc(N2CCOCC2)c([N+](=O)[O-])c1	none
c1ccc(Nc2cccc3nonc23)cc1	none
c1ccc(Oc2cccc(CN3CCN(C4CCCC4)CC3)c2)cc1	none
Cc1ccccc1OCC(=O)Nc1nc(-c2ccc(Br)cc2)cs1	none
Cc1cccc(CN2CCN(Cc3ccncc3)CC2)c1	none
O=C(Nc1ccc(Cl)cc1)C1C2C3CCC(C3)C12 (stereo not drawn)	DUSP3 inh 118
COC(=O)C1C2C(=O)N(c3ccc([N+](=O)[O-])cc3)C(=O)C12c1ccc(Cl)cc1 (stereo not drawn)	DUSP3 inh 102
O=C1C2C(C(=O)N1c1cccc(Cl)c1)N1CCCN1C2c1ccccc1 (stereo not drawn)	none
Cn1/c(=N/N=C/c2ccncc2)sc2ccccc21	none
CCOC(=O)c1c(-c2ccccc2)nn(-c2ccccc2)c1C	none
CCOc1ccc(S(=O)(=O)N(CC(=O)N2CCCC2)c2ccc(C)cc2)cc1	none
Cc1ccc(Cl)cc1NC(=O)c1c(F)c(F)c(F)c(F)c1F	none
Cc1cccc(NC(=O)c2c(NC(=O)C(C)(C)C)sc3c2CCCC3)c1	DUSP3 inh 88
O=C(O)C1C2CCCC1C2c1ccccc1 (stereo not drawn)	DUSP3 inh 101
CC(C)Oc1cccc(C(=O)N2CCc3ccccc32)c1	none
O=C(O)c1ccc(-c2cc(Cl)ccc2Cl)o1	none

Compound activity: PubChem BioAssay, Sanford-Burnham Center for Chemical Genomics
